# Screening results from PubChem.
# G9a inh: qHTS Assay for Inhibitors of Histone Lysine Methyltransferase G9a | AID 504332, 2011 | G9a H3K9 monomethylation, AlphaScreen, 2 h | 350,000 tested, 8.8% active | Potency, µM (highest dose often 102 µM), inactives show at the top dose activity, negative = inhibition, actives largely listed as inhibitors; further: on the % scale 0 is the no-effect control and ±100 the full control effect; nearly all actives have a fitted effect of over 75% in size
# Target sequence (Q96KQ7 913-1193 limits assumed): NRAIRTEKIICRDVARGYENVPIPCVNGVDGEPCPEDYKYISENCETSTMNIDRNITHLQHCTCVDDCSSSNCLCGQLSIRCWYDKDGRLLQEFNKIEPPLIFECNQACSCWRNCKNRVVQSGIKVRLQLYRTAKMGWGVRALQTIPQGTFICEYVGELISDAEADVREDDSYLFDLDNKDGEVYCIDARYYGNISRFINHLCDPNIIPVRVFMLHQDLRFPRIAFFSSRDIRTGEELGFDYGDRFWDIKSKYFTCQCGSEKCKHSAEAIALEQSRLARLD
#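 AlphaScreen read-out: biotin-H3K9 peptide (500 nM) methylation by 20 nM enzyme with 20 uM SAM, 2 h at room temperature after 15 min compound preincubation; anti-monomethyl H3K9 antibody plus donor/acceptor beads, 10 min dark.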
# Sfp PPTase inh: qHTS Assay for Inhibitors of Bacillus subtilis Sfp phosphopantetheinyl transferase (PPTase). Biochemical Sfp PPTase activity, qHTS. Potency, µM, for the others: largest response in the series, negative = inhibition, actives largely listed as inhibitors. 310,000 tested, 3.5% active;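 further: the enzyme is Sfp with the accession as filed and its product quenches rhodamine fluorescence; 0% = enzyme reaction without inhibitor and -100% = no enzyme wells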
#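 Buffer: 50 mM Hepes-Na pH 7.6, 10 mM MgCl2, 0.01% Nonidet P-40, 0.01% BSA. Enzyme 15 nM, pre-exposed to compound 15 min; substrates then added and fluorescence change tracked over 30 min.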
# L3MBTL1 inh: qHTS Assay for the Inhibitors of L3MBTL1 | Lethal(3)malignant brain tumor-like protein 1 (Homo sapiens), Q9Y468 | 230,000 tested, 0.66% active | AlphaScreen L3MBTL1–H3K9me1 peptide binding | Potency, µM (doses to about 57.1 µM), inactives show at the highest dose activity, negative = inhibition, hits mostly inhibitors; further: on the % scale 0 is the no-effect control and ±100 the full control effect; nearly all actives have a fitted effect of over 60% in size
#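 First, the protein-peptide complex forms for 30 min at room temperature (L3MBTL1 50 nM, biotinylated H3K9me1 peptide 75 nM). Next, compounds are pin-transferred and incubated 30 min. Finally, AlphaScreen beads are added and read after 30 min.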
# HP1b binding inh: HTS for Inhibitors of HP1-beta Chromodomain Interactions with Methylated Histone Tails; AlphaScreen HP1-beta / biotin-H3K9me3 peptide binding; 390,000 tested, 0.56% active; Chromobox protein homolog 1 (Homo sapiens), P83916; Potency, µM (doses to about 114 µM), without a hit: at the highest dose activity change, negative = inhibition, most hits filed as inhibitors; further: nearly all actives have a fitted effect of over 70% in size
# Target sequence (P83916 whole entry, looked up): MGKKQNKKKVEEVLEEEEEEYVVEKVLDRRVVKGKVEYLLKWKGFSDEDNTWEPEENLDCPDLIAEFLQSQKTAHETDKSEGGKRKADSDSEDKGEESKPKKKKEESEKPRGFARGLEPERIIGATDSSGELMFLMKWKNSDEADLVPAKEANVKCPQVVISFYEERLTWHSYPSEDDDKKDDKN
#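 Compound inhibition of the preformed complex between 50 nM HP1-beta and 50 nM biotinylated H3K9me3 peptide was read by AlphaScreen. Buffer was PBS pH 7.4 with 0.01% Tween-20. Incubations ran 30 min at room temperature, with 10 ug/mL donor/acceptor beads.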
# JMJD2A Tudor inh: qHTS Assay for Inhibitors of JMJD2A-Tudor Domain. Lysine-specific demethylase 4A (Homo sapiens), O75164. AlphaScreen JMJD2A-Tudor / H3K4me3 peptide binding. Potency, µM (titrated, usually from 114 µM), for inactives: at the highest dose activity change, negative = inhibition, hits mostly inhibitors. 390,000 tested, 4.4% active. AID 504339, 2011; further: on the % scale 0 is the no-effect control and ±100 the full control effect; nearly all actives have a fitted effect of over 50% in size
# BAZ2B block: qHTS Assay for Inhibitors of BAZ2B; Potency, µM (top dose mostly 114 µM), for inactives: at the top dose activity change, negative = inhibition, actives largely listed as inhibitors; AlphaScreen BAZ2B-H3K14Ac peptide displacement; Bromodomain adjacent to zinc finger domain protein 2B (Homo sapiens), Q9UIF8; 360,000 tested, 4.4% active; further: on the % scale 0 is the no-effect control and ±100 the full control effect; nearly all actives have a fitted effect of over 60% in size
#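 AlphaScreen displacement: compounds (up to 110uM) incubated 30 min at room temperature with a preformed 50 nM BAZ2B/50 nM biotinylated H3K14Ac peptide complex in PBS pH 7.4 with Tween-20. Donor and acceptor beads at 10 ug/mL final added, 20 min light-protected before reading.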
# Starred values were filed as active, the others as inactive; ? = inconclusive; / = not tested or not shown; [ ] = dose if it differs, or a comment. The list is not random: actives were taken first. Their share in the collection is about 12%. The call rests on the fitted dose curve; in most records, active means well fitted curve in the direction sought with a large enough effect; inconclusive means small, poorly fitted or top-dose-only effect, or another doubt; inactive means no such curve, though single readings can be large; an effect the other way counts as inactive or inconclusive. Potency means the concentration at half of the fitted maximal effect.
SMILES,G9a inh,Sfp PPTase inh,L3MBTL1 inh,HP1b binding inh,JMJD2A Tudor inh,BAZ2B block
Cc1ccc(NC(=O)CSc2nc(-c3ccccc3Cl)nc3cc(=O)[nH]n23)c(C)c1,-8%[59 µM],/,/,3%,-13%,89µM*
Nc1ccc(O)c([N+](=O)[O-])c1,-28%[0.501 µM],/,?,-8%,-29%,-39%
Cc1ccc(S(=O)(=O)N2CCOCC2)cc1NC(=O)COC(=O)CSc1ccc(Br)cc1C,18µM*,1%,/,15%,-29%,-2%
COC(=O)c1ccc(C2C(C(=O)c3ccco3)=C(O)C(=O)N2CC2CCCO2)cc1 (stereo not given),45µM*,0%,/,31%,18%,-24%
CCOC(=O)CC1C(=O)NCCN1c1nc2ccc(C)cn2c(=O)c1/C=C1\SC(=S)N(CC(C)C)C1=O (stereo not given),?,-4%,-2%,-17%,-26%,79µM*
Cc1ccc(C(C)(C)C)c(OCCN2CCCC2)c1,3.5µM*,-23%,-14%,-15%,4µM*,50µM*
Cc1ccc(-c2n[nH]c(=S)n2/N=C/c2cccn2C)cc1,1.1µM*,0%,-14%,-30%,22µM*,-35%
CC(C)c1ccc(OCC(O)CN2CCCC2)cc1 (stereo not given),-3%[59 µM],3%,-5%,41%,-9%,-10%
C/C(CCC(C)C)=N\NC(=S)NCc1ccccc1,45µM*,-13%,-10%,-10%,56µM*,?
CC(=O)N1c2ccccc2CC1C(=O)N1CCN(c2cccc(Cl)c2)CC1 (stereo not given),7%[12.7 µM],/,/,31%,-3%,-13%
CC(Oc1ccc2c(-c3ccccc3)cc(=O)oc2c1)C(=O)N[C@H](Cc1c[nH]c2ccccc12)C(=O)O (stereo not given in full),-3%[12.7 µM],1%,/,-11%,-33%,-32%
C=CCOc1ccc(Br)cc1/C=C1/SC(=Nc2ccc(C(=O)O)cc2)NC1=O,20µM*,-20%,/,19%,?,45µM*
Clc1ccc(SCc2cn3ccsc3n2)cc1,-9%,-4%,-6%,64%,-12%,-13%
CCOc1ccc(NC(=S)/C(=C(\[O-])c2ccc(C)c([N+](=O)[O-])c2)[n+]2ccccc2)cc1,?,-26%,/,-29%,-36%,?
Cc1ccc(N2CCN(C(=O)c3c4c(nc5ccccc35)C(=O)N(C3CCCCC3)C4)CC2)c(C)c1,5%[59 µM],/,/,3%,?,-22%
COc1ccc(OC)c(CN2CCN(C(=O)c3ccc(F)cc3)CC2)c1,32µM*,-9%,1%,?,25µM*,?
CCOc1cc(CNCCc2ccc(S(N)(=O)=O)cc2)cc(Cl)c1OCc1ccccc1,-47%,3.5µM*,0%,38%,-35%,?
Cc1cc(C)nc(NS(=O)(=O)c2ccc(Br)s2)c1,50µM*,?,/,30%,-21%,-2%
O=c1c2sc(-c3ccccc3)cc2nc2n1CCC2,0%[59 µM],-8%,0%,15%,-13%,-3%
CCOC(=O)CSC1=C(C#N)C(=O)NC2(CCCCC2)S1,32µM*,50µM*,/,71µM*,45µM*,13µM*
CCOc1ccc(CCNC(=O)CCCn2c(=O)c3cccn3c3cccnc32)cc1,-6%[59 µM],/,/,31%,-12%,-10%
CCOC(=O)Cc1c(C)nc2c(-c3ccc(Cl)cc3)c(C)[nH]n2c1=O,50µM*,-2%,11%,37%,-18%,8%
COc1cccc(C2/C(=C(/O)c3ccccc3)C(=O)C(=O)N2CCCC(=O)O)c1 (stereo not given),?,5%,1%,5%,50µM*,?
O=C(CN1CCN(C(=O)c2cccc(S(=O)(=O)N3CCCC3)c2)CC1)Nc1cccc(F)c1,56µM*,/,-2%,29%,-12%,14%
CCCN1C(=O)c2ccc(C(=O)NCc3ccco3)cc2C1=O,-43%[12.7 µM],45µM*,1%[11.4 µM],3%,-6%,-5%
SMILES,G9a inh,Sfp PPTase inh,L3MBTL1 inh,HP1b binding inh,JMJD2A Tudor inh,BAZ2B block
O=C(O)c1oc2ccccc2c1-n1cccc1,?,-2%,-8%,-4%,79µM*,4%
COc1ccc(S(=O)(=O)NCc2ccccn2)cc1OC,-47%[12.7 µM],-21%,/,13%,-16%,?
C=CCC1CCC/C(=N\NS(=O)(=O)c2ccc(C)cc2)C1 (stereo not given),25µM*,-5%,/,37%,-6%,-4%
Cc1nn(-c2ccccc2)c2c1N(CCCC(=O)NC(C)c1ccccc1)C(=O)CS2 (stereo not given),4%[59 µM],/,/,16%,-9%,-14%
O=C(COc1ccccc1F)Nc1ccc(Cl)c(-c2nc3ccccc3[nH]2)c1,3%[59 µM],/,/,52%,-6%,-19%
COc1ccc(CCNC(=O)CCCCn2c(=O)c3ccccc3n(CC(=O)Nc3ccc(C)cc3C)c2=O)cc1OC,8%[59 µM],/,/,31%,-20%,-1%
CCCCN(Cc1ccccc1)C(=O)c1oc(=O)c2ccccc2c1-c1ccc(C)cc1,-6%[59 µM],/,/,29%,-13%,/
COc1cccc(-n2nc(C#N)c(Cl)cc2=O)c1,50µM*,2%,/,75%,-27%,-23%
COc1ccc(OCC(=O)Nc2ccccc2N2CCCCC2)cc1,/,?,/,124%,54%,16%
CCC(C)NC(=O)CCC(=O)N1Cc2ccccc2Oc2ncccc21 (stereo not given),11%[59 µM],/,/,69%,-19%,49%[57.1 µM]
COC(=O)c1ccccc1NC(=O)Cn1c(CCC(=O)O)ccc1-c1ccc(C)cc1,?,/,/,0%,?,?
CC(/C=C1\N=C(SCc2ccccc2Cl)SC1=O)=C\c1ccccc1,-12%,-4%,-3%,?,56µM*,?
CC(C)CN1CC[C@@]2(CCCN(C(=O)c3cnccn3)C2)C1,7%[12.7 µM],-5%,/,/,/,/
O=C(Nc1ccc(F)cc1)c1ccc2ncsc2c1,35µM*,?,/,45%,-2%,-2%
N#C[C@H]1[C@H](c2ccccc2)[C@](C#N)(C(=O)c2ccccc2)[C@@H]2C=Cc3ccccc3N21,25µM*,2%,-5%,/,/,28µM*
O=C(Cc1ccccc1)Nc1cccc(N2C(=O)C=CC2=O)c1,0.35µM*,-86%,1%,?,20µM*,?
CCOC(=O)C1=CN2CCC[C@H]2CC1=O,/,/,-7%,20%,-10%,/
CCCCC/C=C\C[C@@H](O)/C=C/C=C\CCC(=O)O,/,0%,/,/,/,/
